# Compounds with a hit are over-represented: about 6.8% of the library has one in this group of screens.
# Pf Dd2 inh: blocks growth of Plasmodium falciparum Dd2 parasites | P. falciparum Dd2 growth, SYBR Green, 72 h; active compounds read low | AID 1159554 | hit rate 2.3% among 94,000 | activity change, % at 10 µM; in the data active means activity change below about -80%; inconclusive means no clear call, values can overlap the other calls
# C diff HTS: blocks growth of Clostridium difficile. Clostridium difficile clinical isolate growth, OD600, 24 h; active compounds read low. growth activity, negative = inhibition, % at 16 µg/mL (by protocol). hit rate 0.25% among 86,000;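 active means mean growth activity at or below -80% and every replicate also at or below -80%; inconclusive means mean at or below -80% but some replicate above -80%; inactive means mean growth activity above -80%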;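 further: 0% = DMSO wells and -100% = levofloxacin 16 µg/mL wells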
# T cruzi growth-1: T. cruzi proliferation inhibition. T. cruzi beta-gal in NIH3T3, GalScreen luminescence, 90 h. inhibition, % at 8.34 µM. hit rate 5.9% among 77,000;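 active means mean inhibition above about 93%, with at least 55% of replicates each passing it, limit read from the data, passing the limit was not always enough; inconclusive means only one of those two conditions holds; inactive means neither condition holds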
# T cruzi growth-2: Trypanosoma cruzi proliferation inhibition; T. cruzi beta-gal in NIH3T3, GalScreen luminescence, 90 h; inhibition, % at 8.35 µM; shares compounds with T cruzi growth-1; hit rate 72% among 5,600; AID 651739;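 active means mean replicate inhibition above about 95% and at least 55% of replicates individually reaching it, limit read from the data; inconclusive means only one of the two criteria is met; inactive means neither criterion is met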
# T cruzi growth-3: inhibitors of T. cruzi proliferation; hit rate 21% among 5,600; T. cruzi beta-gal in NIH3T3, GalScreen luminescence, 90 h; shares compounds with T cruzi growth-1; inhibition, % at 2.09 µM;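 active means mean inhibition above about 95%, with at least 55% of replicates also reaching it, limit read from the data; inconclusive means meets just one of the two conditions; inactive means meets neither condition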;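 further: plate controls were neutral control median for no effect and positive control median for full effect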
# 3T3 cytotox: NIH/3T3 (mouse) viability loss. AID 651742. hit rate 14% among 5,600. shares compounds with T cruzi growth-1. NIH/3T3 viability, CellTiter-Glo ATP luminescence, 90 h. cytotoxicity (signal decrease), % at 8.35 µM;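 active means mean signal decrease across replicates above about 35% based on untreated-well scatter, with enough replicates individually passing, limit read from the data; inconclusive means no rule stated though some were filed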;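 further: 0% = median of neutral control wells and 100% = median of positive control wells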
# 3T3 cytotox 2: cytotoxicity in mouse NIH/3T3 fibroblasts. shares compounds with T cruzi growth-1. NIH/3T3 viability, CellTiter-Glo ATP luminescence, 90 h. inhibition, % at 24.9 µM. hit rate 56% among 5,600;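 active means mean loss of cell viability signal at or above a set limit, and enough replicates individually reaching it; inconclusive means meets only the mean limit or only the replicate share; inactive means meets neither condition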;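 further: 0% = median of neutral control wells and 100% = median of positive control wells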
# Starred values were filed as active, the others as inactive; u = inconclusive; x = no result shown.
SMILES,Pf Dd2 inh,C diff HTS,T cruzi growth-1,T cruzi growth-2,T cruzi growth-3,3T3 cytotox,3T3 cytotox 2
COc1ccc(NC(=O)Nc2ccc3c(c2)C(=O)N([C@@H](C)CO)C[C@H](C)[C@@H](CN(C)C(=O)Nc2ccc(F)cc2)OCCCC[C@H](C)O3)cc1,-49,4,109*,100*,62,5,-3
C[C@@H]1CN([C@@H](C)CO)C(=O)c2cc(NC(=O)CCN3CCOCC3)ccc2O[C@H]1CN(C)C(=O)Nc1ccc(F)cc1,40,4,15,x,x,x,x
C[C@H](CO)N1C[C@H](C)[C@@H](CN(C)C(=O)Cc2ccncc2)Oc2ncc(C#Cc3ccccc3F)cc2C1=O,-77,0,u,112*,63,18,u
CN(C)C(=O)[C@H]1[C@H](CO)[C@H]2Cn3c(ccc(-c4ccccc4)c3=O)[C@@H]1N2CC1CCCC1,0,-1,u,85,26,5,u
CO[C@H](CN(C)C(=O)Nc1ccc(Cl)cc1)[C@H](C)CN(Cc1ccccc1Cl)[C@@H](C)CO,-51,x,114*,103*,99*,42*,49*
Cc1cccc(-c2ccc([C@@H]3[C@H]4CN(Cc5cncnc5)CCCCN4[C@H]3CO)cc2)c1,16,-6,103*,78,-14,12,102*
O=C(C[C@@H]1CC[C@@H]2[C@H](COC[C@@H](O)CN2Cc2ccccc2)O1)NCc1ccccc1Cl,-7,x,100*,60,59,12,16
C[C@@H]1CN([C@H](C)CO)S(=O)(=O)c2ccc(-c3ccncc3)cc2O[C@@H]1CN(C)Cc1ccccc1,-31,1,88,x,x,x,x
CC(C)C(=O)Nc1ccc2c(c1)C(=O)N(C)[C@@H]1CC[C@H](CC(=O)NCc3ccc(F)cc3)O[C@H]1CO2,-3,3,-29,x,x,x,x
COc1ccc(S(=O)(=O)Nc2ccc3c(c2)C(=O)N([C@H](C)CO)C[C@@H](C)[C@H](CN(C)C(=O)Nc2ccc(C(F)(F)F)cc2)OCCCC[C@@H](C)O3)cc1,-51,10,59,x,x,x,x
O=C(c1ccccn1)N1CC2(C1)[C@H](c1ccccc1)[C@H](CO)N2Cc1ccc(Cl)cc1,-45,8,x,x,x,x,x
C[C@H](CO)N1C[C@H](C)[C@H](CN(C)C(=O)c2cccc(F)c2)Oc2ncc(/C=C/c3ccccc3)cc2C1=O,-70,-2,107*,107*,46,27,67*
CNC(=O)C[C@H]1CC[C@H]2[C@H](COc3ccc(NC(=O)c4ccc5c(c4)OCO5)cc3C(=O)N2C)O1,2,1,21,x,x,x,x
CC(C)C#Cc1ccc2c(c1)O[C@@H](CN(C)Cc1cccnc1)[C@H](C)CN([C@@H](C)CO)S2(=O)=O,-51,2,107*,99*,92,56*,67*
O=C(C[C@H]1CC[C@@H]2[C@H](COC[C@H](O)CN2C(=O)c2cccnc2)O1)NC1Cc2ccccc2C1,18,6,16,x,x,x,x
CO[C@H]1CN(C)C(=O)c2cc(NC(=O)Nc3cccc(F)c3)ccc2OC[C@H](C)N(C(C)=O)C[C@@H]1C,0,x,-10,x,x,x,x
CCC(=O)N1CCC2(CC1)CN(C(=O)Nc1ccccc1F)[C@H](CO)c1[nH]c3cc(OC)ccc3c12,37,x,x,x,x,x,x
Cc1ccc(S(=O)(=O)Nc2ccc3c(c2)C(=O)N([C@H](C)CO)C[C@@H](C)[C@@H](CN(C)S(=O)(=O)c2ccc(C)cc2)OCCCC[C@H](C)O3)cc1,-84*,x,103*,112*,u,-39,-3
Cc1noc(C)c1NC(=O)Nc1ccc2c(c1)C(=O)N([C@H](C)CO)C[C@@H](C)[C@@H](CN(C)Cc1ccc(C(F)(F)F)cc1)OCCCC[C@H](C)O2,-68,3,74,x,x,x,x
COc1ccc(-c2cnc3c(c2)C(=O)N([C@@H](C)CO)C[C@@H](C)[C@@H](CN(C)C(=O)Cc2ccncc2)O3)cc1,-62,-4,63,x,x,x,x
CC(C)CC#Cc1ccc2c(c1)O[C@@H](CN(C)C(=O)C1CCCCC1)[C@H](C)CN([C@@H](C)CO)S2(=O)=O,-75,0,122*,104*,104*,19,105*
C/C=C/c1cnc2c(c1)C(=O)N([C@H](C)CO)C[C@@H](C)[C@@H](CN(C)C(=O)NCCC)O2,49,1,52,x,x,x,x
C[C@@H]1CN([C@@H](C)CO)C(=O)c2cc(NS(=O)(=O)c3ccc(Cl)cc3)ccc2O[C@@H](C)CCCCO[C@H]1CN(C)C(=O)CCC(F)(F)F,-5,-20,42,x,x,x,x
Cc1ccc(S(=O)(=O)N[C@H]2CC[C@@H](CC(=O)N3CCC(Cc4ccccc4)CC3)O[C@H]2CO)cc1,-2,-8,60,x,x,x,x
C[C@H](CO)N1C[C@H](C)[C@@H](CN(C)C(=O)Nc2cccc3ccccc23)Oc2ccc(NC(=O)NC3CCCCC3)cc2CC1=O,-39,-14,9,x,x,x,x
SMILES,Pf Dd2 inh,C diff HTS,T cruzi growth-1,T cruzi growth-2,T cruzi growth-3,3T3 cytotox,3T3 cytotox 2
COc1cccc(S(=O)(=O)N(C)C[C@H]2Oc3ncc(C#CCC(C)C)cc3C(=O)N([C@H](C)CO)C[C@@H]2C)c1,-63,0,102*,106*,79,11,60*
C[C@@H]1CN([C@H](C)CO)S(=O)(=O)c2ccc(C3=CCCCC3)cc2O[C@H]1CN(C)C(=O)C1CCCCC1,-54,4,109*,105*,56,27,105*
Cc1ccc(S(=O)(=O)N(C)C[C@H]2OCCCC[C@H](C)Oc3ccc(NC(=O)CCCN(C)C)cc3C(=O)N([C@@H](C)CO)C[C@H]2C)cc1,-38,x,9,x,x,x,x
Cc1ccccc1S(=O)(=O)N1CCCCN2[C@H](C1)[C@@H](c1ccc(-c3cccnc3)cc1)[C@@H]2CO,-3,-8,86,x,x,x,x
C[C@@H](O)C#Cc1ccc([C@H]2[C@@H](CO)N3CCCCN(C(=O)c4ccc(F)cc4)C[C@@H]23)cc1,4,-4,103*,46,30,-14,14
O=C(C[C@H]1CC[C@H]2[C@@H](COC[C@@H](O)CN2C(=O)Nc2cc(Cl)cc(Cl)c2)O1)N1CCOCC1,x,-15,0,x,x,x,x
CC(=O)N1CCCCN2[C@@H](CO)[C@@H](c3ccc(-c4cccc(C)c4)cc3)[C@@H]2C1,22,-6,u,53,50,42*,62*
CN(C)C(=O)c1ccc(-c2ccc([C@@H]3[C@@H](CO)N(S(C)(=O)=O)[C@H]3C#N)cc2)cc1,-24,-4,55,x,x,x,x
C[C@@H]1CN([C@@H](C)CO)C(=O)c2cccc(NC(=O)C3CCCCC3)c2O[C@H]1CN(C)Cc1ccc(Oc2ccccc2)cc1,-67,x,104,x,x,x,x
N#Cc1ccc(-c2ccc3c(c2)[C@H]2[C@H](CCN2C(=O)C2CCC2)[C@@H](CO)N3)cc1,-55,-3,x,x,x,x,x
CN1C(=O)c2cc(NS(=O)(=O)c3ccc(Cl)cc3)ccc2OC[C@H]2O[C@@H](CC(=O)N3CCc4ccccc4C3)CC[C@H]21,-56,-3,49,x,x,x,x
N#Cc1ccc(-c2ccc3c(c2)[C@H]2[C@H](CCN2C(=O)C2CC2)[C@@H](CO)N3)cc1,16,-5,105*,u,70,-2,32*
C[C@@H]1CN([C@H](C)CO)S(=O)(=O)c2ccc(C3=CCCC3)cc2O[C@@H]1CN(C)CC1CC1,-31,9,63,x,x,x,x

# Screening results (PubChem BioAssay)
